We go through 53 compounds from PubChem BioAssay (Tox21).

Inconclusive results are not listed. A number with no mark means an inactive call. Activity calls are given as the source filed them. The call rests on the fitted dose curve; in most records, active means well fitted cell-killing curve with a large enough effect in the repeat runs; inconclusive means weak or mixed curves, or effect the other way; inactive means flat fitted curve, though single readings scatter.

The nature of experiment [1]: cAMP Responsive Elements (CRE) small molecule antagonists, cell-based qHTS assay: qHTS cell viability counter screen (AID 2060913). Further: nearly all actives have a fitted effect of over 40% in size. The gist of the method:
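HEK293T CRE-bla, 2,000 cells/well, 18 h preincubation; cpd in DMSO + NKH477 0.25 uM final, 3 h 37 C/5% CO2; LiveBLAzer 2 h RT, then CellTiter-Glo 30 min RT, luminescence.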
For orientation: qHTS replaces the single test concentration by a dilution series.

Experiment [2] can be described thus: cAMP Responsive Elements (CRE) small molecule agonists, cell-based qHTS assay: qHTS cell viability counter screen (AID 2060914). Further: nearly all actives have a fitted effect of over 50% in size. A digest of the protocol: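 HEK 293T CRE-bla; DMEM + 10% dialyzed FBS, 25 mM HEPES; 18 h pre-incubation; compound 3 h, 37 °C/5% CO2; CellTiter-Glo added after reporter read; luminescence after 30 min RT.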
On the % scale 0 is the no-effect control and ±100 the full control effect; potency means the concentration at half of the fitted maximal effect.

For `COC(=O)C1=C(C)NC(C)=C(C(=O)OCCc2ccc(N3CCN(C(c4ccccc4)c4ccccc4)CC3)cc2)C1c1cccc([N+](=O)[O-])c1` (stereo unspecified), the Potency entry in experiment [1] and in experiment [2] was “inactive” in each case.
For the compound `NC(=O)OCC(COC(N)=O)c1ccccc1`, the Potency entry in experiment [1] and in experiment [2] was “inactive” throughout.
As to `c1ccc(OCCOc2ccccc2)cc1`, the Potency entry in experiment [1] and in experiment [2] was “inactive” each time.
For the compound `C[C@H](N)C(=O)N[C@@H](C)C(=O)NC1[C@H]2CN(c3nc4c(cc3F)c(=O)c(C(=O)O)cn4-c3ccc(F)cc3F)C[C@@H]12` (stereo partly specified), the Potency result in experiment [1] and in experiment [2] was “inactive” in each case.
For `CCCCCc1ccc(O)cc1`, the Potency result in experiment [1] and in experiment [2] was “inactive” throughout.
With `c1ccc2sc(SSc3nc4ccccc4s3)nc2c1`, the viability change, negative = cytotoxic in experiment [1] was 2.3% [at 18.9 µM]. In experiment [2], the activity change, negative = cytotoxicity is -2.25% [at 18.9 µM].
Turning to `O=C1c2ccccc2C(=O)N1SC1CCCCC1`, the Potency entry in experiment [1] and in experiment [2] was “inactive” in each case.
As to `CC(=O)c1ccccn1`, the Potency entry in experiment [1] and in experiment [2] was “inactive” throughout.
Regarding `IC(I)I`, the Potency entry in experiment [1] and in experiment [2] was “inactive” in each case.
On to `O=P(O)(O)C(O)(Cc1cccnc1)P(=O)(O)O`, for which the Potency result in experiment [1] and in experiment [2] was “inactive” throughout.
Turning to `CCCCCCCCCCl`, the Potency entry in experiment [1] and in experiment [2] was “inactive” each time.
In the case of `CC(=O)N1CCN(c2ccc(OC[C@H]3CO[C@](Cn4ccnc4)(c4ccc(Cl)cc4Cl)O3)cc2)CC1`, the values for the Potency in experiment [1] and in experiment [2] were 54.5 µM (active) and 68.6 µM (active), respectively.
For `CCCCCCCCCC(C)C=O` (stereo unspecified), in that order: “inactive” and “inactive”.
Regarding `Oc1ccc(O)cc1`, the Potency result in experiment [1] and in experiment [2] was “inactive” throughout.
Take `Cc1ccc(C=O)cc1C`: the Potency result in experiment [1] and in experiment [2] was “inactive” each time.
Take `CC(C)(C)c1cc(CCC(=O)NCCCCCCNC(=O)CCc2cc(C(C)(C)C)c(O)c(C(C)(C)C)c2)cc(C(C)(C)C)c1O`: the Potency entry in experiment [1] and in experiment [2] was “inactive” throughout.
In the case of `CC(C)COC(=O)CCCCC(=O)OCC(C)C`, the Potency entry in experiment [1] and in experiment [2] was “inactive” in each case.
For `O=C(CCc1ccc(O)cc1)c1c(O)cc(O)cc1O`, the Potency result in experiment [1] and in experiment [2] was “inactive” each time.
Take `COCCOC[C@H](CC1(C(=O)NC2CCC(C(=O)O)CC2)CCCC1)C(=O)Oc1ccc2c(c1)CCC2` (stereo partly specified): the Potency result in experiment [1] and in experiment [2] was “inactive” each time.
Consider `C=C[C@@]1(C)CC(=O)[C@]2(O)[C@@]3(C)[C@@H](O)CCC(C)(C)[C@@H]3[C@H](O)[C@H](OC(C)=O)[C@@]2(C)O1`, for which the Potency entry in experiment [1] and in experiment [2] was “inactive” each time.
On to `CC(C)(C)OC(=O)N1C[C@@H](F)C[C@H]1C(=O)O`, for which the Potency entry in experiment [1] and in experiment [2] was “inactive” each time.
As to `CC(=O)Oc1ccccc1C(=O)O`, the Potency entry in experiment [1] and in experiment [2] was “inactive” throughout.
Regarding `N[C@H](C(=O)O)[C@@H](O)c1ccc(O)c(O)c1`, the Potency result in experiment [1] and in experiment [2] was “inactive” in each case.
For `CC(C)(c1ccc(Oc2ccc(N)cc2)cc1)c1ccc(Oc2ccc(N)cc2)cc1`, the Potency result in experiment [1] and in experiment [2] was “inactive” in each case.
As to `CCCCCC(=O)O`, the Potency entry in experiment [1] and in experiment [2] was “inactive” each time.
Consider `CCCCC(CC)C(=O)OCCOCCOCCOCCOC(=O)C(CC)CCCC` (stereo unspecified), for which the Potency entry in experiment [1] and in experiment [2] was “inactive” each time.
Regarding `CCC(=O)O[C@]1(C(=O)COC)[C@@H](C)C[C@H]2[C@@H]3CCC4=CC(=O)C=C[C@]4(C)C3(F)[C@@H](O)C[C@@]21C` (stereo partly specified), the Potency result in experiment [1] and in experiment [2] was “inactive” in each case.
Turning to `Clc1ccccc1-c1nc(-c2ccncc2)no1`, the Potency result in experiment [1] and in experiment [2] was “inactive” in each case.
For the compound `CCCCCCCCCCCCCCCCN(C)C`, the viability change, negative = cytotoxic in experiment [1] was -5.89% [at 8.39 µM]. Moreover, in experiment [2], the activity change, negative = cytotoxicity is -12.8% [at 8.39 µM].
Regarding `Cc1ccc2nc(-c3ccc(N)cc3)sc2c1S(=O)(=O)O`, the Potency entry in experiment [1] and in experiment [2] was “inactive” each time.
For the compound `CC1=NN(c2ccc(S(=O)(=O)O)cc2)C(=O)C1`, the Potency entry in experiment [1] and in experiment [2] was “inactive” in each case.
Regarding `CC(O)COCC(C)O` (stereo unspecified), the Potency result in experiment [1] and in experiment [2] was “inactive” throughout.
Take `CCO[Si](CC)(OCC)OCC`: the Potency entry in experiment [1] and in experiment [2] was “inactive” each time.
Regarding `CCCCSCCCC`, the Potency entry in experiment [1] and in experiment [2] was “inactive” each time.
With `C[C@]12C(=O)OC(=O)[C@H]1[C@H]1C=C[C@@H]2C1`, the Potency result in experiment [1] and in experiment [2] was “inactive” throughout.
As to `CCCC(=O)O[C@]1(C(=O)CC)CC[C@H]2[C@@H]3CCC4=CC(=O)CC[C@]4(C)[C@H]3[C@@H](O)C[C@@]21C`, the Potency result in experiment [1] and in experiment [2] was “inactive” each time.
Take `Cn1ccnc1`: the Potency result in experiment [1] and in experiment [2] was “inactive” throughout.
`CCOC(=O)c1c(N)sc2c1CCN(Cc1ccccc1)C2`: the Potency result in experiment [1] and in experiment [2] was “inactive” throughout.
`CCOC(=O)COc1ccc(C)cc1`: the Potency result in experiment [1] and in experiment [2] was “inactive” throughout.
Take `CC[N+](CC)(CC)CCOC(=O)C(C1CCCC1)C1CCCC1`: the Potency result in experiment [1] and in experiment [2] was “inactive” throughout.
For the compound `CN(C)CCCOC1(Cc2ccccc2)CCCCCC1`, the Potency result in experiment [1] and in experiment [2] was “inactive” throughout.
With `Cc1ccc([N+](=O)[O-])c(C)c1`, the Potency entry in experiment [1] and in experiment [2] was “inactive” each time.
For `O=C(O)c1ccc(S(=O)(=O)O)cc1C(=O)O`, the Potency result in experiment [1] and in experiment [2] was “inactive” each time.
In the case of `Oc1ccc(OCc2ccccc2)cc1`, the Potency result in experiment [1] and in experiment [2] was “inactive” each time.
On to `C/C=C(\C)C(C)=O`, for which the Potency result in experiment [1] and in experiment [2] was “inactive” each time.
In the case of `CCCCCOc1ccccc1/C(=C\SC)n1ccnc1`, the Potency entry in experiment [1] and in experiment [2] was “inactive” throughout.
Turning to `Cc1cc(O)cc2c1O[C@](C)(CCC[C@H](C)CCC[C@H](C)CCCC(C)C)CC2`, the Potency result in experiment [1] and in experiment [2] was “inactive” throughout.
For `CCCC(C)CCC(C)=O` (stereo unspecified), the Potency entry in experiment [1] and in experiment [2] was “inactive” throughout.
As to `Nc1c(I)cc(I)c(C(=O)N(CCC(=O)O)c2ccccc2)c1I`, the Potency result in experiment [1] and in experiment [2] was “inactive” each time.
For `CCCCC(CC)COP(=O)(O)OCC(CC)CCCC` (stereo unspecified), the Potency entry in experiment [1] and in experiment [2] was “inactive” each time.
As for `CC(C)=CCC/C(C)=C/CC/C(C)=C/CCC(=O)OC/C=C(\C)CCC=C(C)C`, the Potency result in experiment [1] and in experiment [2] was “inactive” in each case.
As to `CC(=O)OC/C=C(/C)CCC=C(C)C`, the Potency result in experiment [1] and in experiment [2] was “inactive” throughout.
Consider `CNC(=O)Oc1ccc2c(c1)[C@]1(C)CCN(C)[C@@H]1N2C`, for which the Potency entry in experiment [1] and in experiment [2] was “inactive” in each case.
